# Laboratory results reported in a collection of fitness landscapes (doi:10.1016/j.celrep.2020.107928).
# Whole data set: some 81,000 sequences, median “one-hybrid fitness for binding NBS DNA” near -0.1, cut for the highest 2% near 0.36. This is one part of a sample in which the highest values are shown more often than they occur.
# B1: Caulobacter ParB omega fusion; a variant is named by its letters at X, in order, B8GW30 (parent)
# chain: MESVVVGEPGMSEGRRGLGRGLSALLGEVDAAPAQAPGEQLGGSREAPIEILQRNPDQPRRTFREEDLEDLSNSIREKGVLQPILVRPSPDTAGEYQIVAGERAWRAAQRAGLKTVPIMVRELDDLAVLEIGIIENVQRADLNVLEEALSYKVLMEKFERTQENIAQTIGKSXSHVANXMRLLXLPDEVQSYLVSGELTAXHARAIAAAADPVALAKQIIEGGLSVRETEALARKAPNLSAGKSKGGRPPRVKDTDTQALESDLSSVLGLDVSIDHRGSTGTLTITYATLEQLDDLCNRLTRGI
# Variants of: B1
# Test: one-hybrid fitness for binding NBS DNA (the Noc-binding site; scaled: cognate 1, non-cognate 0); higher = stronger binding
# Conditions: with NBS DNA site
# Outline: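 On M9-minus-histidine containing 0.1 mM IPTG and 5 mM 3-AT, E. coli USO cells with a HIS3 reporter, site 19 bp from the promoter, grew 48 hours at 37°C to select Caulobacter ParB libraries randomised at four specificity codons. Plasmids from before and after were Illumina-sequenced, with three replicate libraries pooled and variants under 10 reads left out. Fitness is the log change in variant-to-wild-type read ratio, rescaled against cognate and non-cognate.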
row,Variant,one-hybrid fitness for binding NBS DNA
1,VHWG,≤ 0.2
2,DTCT,≤ 0.2
3,VLPC,≤ 0.2
4,GGCG,≤ 0.2
5,PDVF,≤ 0.2
6,YPIT,≤ 0.2
7,SGYG,≤ 0.2
8,SCFT,≤ 0.2
9,METY,≤ 0.2
10,RRMN,0.245
11,RRMP,≤ 0.2
12,RRMS,0.628
13,RRMH,0.403
14,RRMD,≤ 0.2
15,RCMH,≤ 0.2
16,TKWD,≤ 0.2
17,AEDA,≤ 0.2
18,APCN,≤ 0.2
19,YRRI,≤ 0.2
20,AVHL,≤ 0.2
21,TDRM,≤ 0.2
22,TYEH,≤ 0.2
23,HSVS,≤ 0.2
24,ARTM,≤ 0.2

row,Variant,one-hybrid fitness for binding NBS DNA
1,HHLA,≤ 0.2
2,QYMT,0.416
3,QTMP,≤ 0.2
4,QTMT,0.551
5,QYMY,0.453
6,QYMH,≤ 0.2
7,QYMN,≤ 0.2
8,QMMT,0.378
9,QMMF,≤ 0.2
10,QMMS,0.333
11,QYMP,≤ 0.2
12,QTMD,≤ 0.2
13,QYMS,0.314
14,CSAE,≤ 0.2
15,YFMR,≤ 0.2
16,TNFF,≤ 0.2
17,AHDA,≤ 0.2
18,FHFL,≤ 0.2
19,CNVL,≤ 0.2
20,HYMT,≤ 0.2
21,QLMT,0.34
22,QIMT,0.219
23,QRMC,0.333
24,QRMT,0.729

row,Variant,one-hybrid fitness for binding NBS DNA
1,QKMT,0.424
2,QPMT,≤ 0.2
3,QSMT,0.368
4,QRMG,0.329
5,QKMN,≤ 0.2
6,QAMT,0.346
7,QCMT,0.477
8,QKMY,0.224
9,QLVV,≤ 0.2
10,KKDV,≤ 0.2
11,RLWA,≤ 0.2
12,WGTT,≤ 0.2
13,PARD,≤ 0.2
14,RCAQ,≤ 0.2
15,FSIR,≤ 0.2
16,RTFH,≤ 0.2
17,RTFP,≤ 0.2
18,RTAF,≤ 0.2
19,RTAT,0.499
20,RTFT,0.417
21,RTAQ,≤ 0.2
22,YRWR,≤ 0.2
23,QYAW,≤ 0.2
24,CWPD,≤ 0.2

row,Variant,one-hybrid fitness for binding NBS DNA
1,IVKR,≤ 0.2
2,TREN,≤ 0.2
3,RVKR,0.665
4,RVKH,0.321
5,RVVR,0.3
6,RVVT,0.261
7,RVKS,0.578
8,RVKD,≤ 0.2
9,RVKN,0.203
10,RVKP,≤ 0.2
11,RVKT,0.652
12,DVAM,≤ 0.2
13,FLSS,≤ 0.2
14,SKYT,≤ 0.2
15,PHGE,≤ 0.2
16,KVPL,≤ 0.2
17,QVKM,0.229
18,QVKP,≤ 0.2
19,QVKS,0.49
20,QVVY,≤ 0.2
21,QVKQ,0.241
22,QVKY,0.383
23,QVVT,0.248
24,QVKD,≤ 0.2

row,Variant,one-hybrid fitness for binding NBS DNA
1,QVKH,0.38
2,QVKN,≤ 0.2
3,QVKT,0.564
4,QVYY,≤ 0.2
5,MVLL,≤ 0.2
6,KYVG,≤ 0.2
7,NCLS,≤ 0.2
8,FLLI,≤ 0.2
9,SFTN,≤ 0.2
10,QSWH,≤ 0.2
11,PPWR,≤ 0.2
12,RQTS,0.436
13,RQTD,≤ 0.2
14,RQTT,0.487
15,RQTP,≤ 0.2
16,RQTQ,≤ 0.2
17,RQTR,0.497
18,RQTN,≤ 0.2
19,RQTM,≤ 0.2
20,RQTH,≤ 0.2
21,KQNL,≤ 0.2
22,SITL,≤ 0.2
23,CLCV,≤ 0.2
24,LGTW,≤ 0.2

row,Variant,one-hybrid fitness for binding NBS DNA
1,DDVR,≤ 0.2
2,LTIS,≤ 0.2
3,VYRA,≤ 0.2
4,IHWG,≤ 0.2
5,RKRQ,0.246
6,RKQH,≤ 0.2
7,RKQT,0.606
8,RCLT,0.436
9,RPLT,≤ 0.2
10,RKCT,0.583
11,RKQP,≤ 0.2
12,RKRG,0.238
13,RSLT,0.292
14,RKCM,≤ 0.2
15,RKRT,0.676
16,RKCQ,≤ 0.2
17,YFSE,≤ 0.2
18,GPRA,≤ 0.2
19,PFTR,≤ 0.2
20,YKRA,≤ 0.2
21,NSHG,≤ 0.2
22,NIIS,≤ 0.2
23,GQRS,≤ 0.2
24,NYVI,≤ 0.2

row,Variant,one-hybrid fitness for binding NBS DNA
1,EAFS,≤ 0.2
2,LCHL,≤ 0.2
3,RFWT,≤ 0.2
4,RKNQ,≤ 0.2
5,RTLY,≤ 0.2
6,RKGQ,≤ 0.2
7,RKGM,0.218
8,RKNT,0.698
9,RKNG,≤ 0.2
10,RIWT,0.279
11,RKWT,0.456
12,RKGT,0.649
13,RTLT,0.461
14,RTLP,≤ 0.2
15,RNGC,≤ 0.2
16,RYHW,≤ 0.2
17,PRPF,≤ 0.2
18,RYAS,0.342
19,NTFG,≤ 0.2
20,PTNR,≤ 0.2
21,VRMT,≤ 0.2
22,RKSF,≤ 0.2
23,RKYT,0.643
24,RKDT,0.498

row,Variant,one-hybrid fitness for binding NBS DNA
1,RKPT,0.236
2,RKIT,0.361
3,RKLY,≤ 0.2
4,RKSC,0.273
5,RKLK,≤ 0.2
6,RKDF,≤ 0.2
7,RKST,0.639
8,RKLT,0.579
9,IDAR,≤ 0.2
10,TMSR,≤ 0.2
11,SFKS,≤ 0.2
12,WVLY,≤ 0.2
13,SIAR,≤ 0.2
14,RKVI,≤ 0.2
15,KPTD,≤ 0.2
16,SPSM,≤ 0.2
17,RVWC,≤ 0.2
18,RPWT,≤ 0.2
19,RKHH,0.245
20,RKHP,≤ 0.2
21,RCWT,0.418
22,RKHT,0.645
23,RSWT,0.215
24,NLDC,≤ 0.2

row,Variant,one-hybrid fitness for binding NBS DNA
1,PTPS,≤ 0.2
2,QRQN,0.402
3,QRQH,0.544
4,QLQQ,≤ 0.2
5,QRQF,0.323
6,QCQM,≤ 0.2
7,QRQQ,0.397
8,QHQH,≤ 0.2
9,QCQH,0.222
10,QRQM,0.395
11,QRQC,0.362
12,QREQ,≤ 0.2
13,QSQM,≤ 0.2
14,WQMR,≤ 0.2
15,TQQR,≤ 0.2
16,EVHL,≤ 0.2
17,DGGN,≤ 0.2
18,RFYH,≤ 0.2
19,ATCR,≤ 0.2
20,LYYL,≤ 0.2
21,KGWY,≤ 0.2
22,YQPD,≤ 0.2
23,QRQS,0.688
24,QRQD,0.228

row,Variant,one-hybrid fitness for binding NBS DNA
1,QRQP,0.222
2,NYIC,≤ 0.2
3,TPDF,≤ 0.2
4,QTTH,0.385
5,QTTD,≤ 0.2
6,QTTS,0.528
7,QTTN,0.236
8,QTTP,≤ 0.2
9,QTTC,0.223
10,DYIR,≤ 0.2
11,VVWY,≤ 0.2
12,HIDC,≤ 0.2
13,RPWS,≤ 0.2
14,RCWS,0.388
15,RKYP,≤ 0.2
16,RKWS,0.467
17,RSWS,0.238
18,RKWD,≤ 0.2
19,RKYD,≤ 0.2
20,RKWN,≤ 0.2
21,RKRP,≤ 0.2
22,RKYS,0.562
23,RKRN,0.258
24,RKRS,0.666

row,Variant,one-hybrid fitness for binding NBS DNA
1,VTLY,≤ 0.2
2,TYNS,≤ 0.2
3,QTTI,≤ 0.2
4,HNLL,≤ 0.2
5,CGRS,≤ 0.2
6,WGSW,≤ 0.2
7,SGTG,≤ 0.2
8,DHMC,≤ 0.2
9,QRPE,≤ 0.2
10,EVQC,≤ 0.2
11,LFWV,≤ 0.2
12,RKDN,≤ 0.2
13,RKIP,≤ 0.2
14,RKRD,≤ 0.2
15,RKPS,≤ 0.2
16,RKYH,0.228
17,RKDH,0.401
18,RKRH,0.429
19,RKIR,0.384
20,RKIS,0.403
21,RPIR,≤ 0.2
22,RKNH,0.335
23,RKPR,≤ 0.2
24,SRFC,≤ 0.2

row,Variant,one-hybrid fitness for binding NBS DNA
1,FDKC,≤ 0.2
2,SRTT,≤ 0.2
3,PLES,≤ 0.2
4,WGAE,≤ 0.2
5,WTLY,≤ 0.2
6,RKLD,≤ 0.2
7,RKLP,≤ 0.2
8,RKLS,0.496
9,ISNA,≤ 0.2
10,YLVK,≤ 0.2
11,QWGI,≤ 0.2
12,QANA,0.257
13,QHNA,0.294
14,QRNA,0.632
15,QRDA,0.394
16,QPDA,≤ 0.2
17,TKKF,≤ 0.2
18,TGPI,≤ 0.2
19,SSSR,≤ 0.2
20,GRQQ,≤ 0.2
21,PLWH,≤ 0.2
22,KPII,≤ 0.2
23,RDGI,≤ 0.2
24,NLSK,≤ 0.2

row,Variant,one-hybrid fitness for binding NBS DNA
1,QAKQ,0.408
2,QAKP,≤ 0.2
3,QAKS,0.618
4,QAVS,0.226
5,QAKN,0.356
6,QAKH,0.541
7,QAVQ,0.32
8,QARQ,0.332
9,QAKD,≤ 0.2
10,CHHT,≤ 0.2
11,ELRT,≤ 0.2
12,KKDT,≤ 0.2
13,KKNN,≤ 0.2
14,KKRT,0.381
15,KKQT,0.393
16,KKQP,≤ 0.2
17,KKAT,0.309
18,KHQT,≤ 0.2
19,KKYT,0.249
20,KKNT,0.425
